Compounds with a hit are over-represented: about 3.1% of the library has one in this group of screens.
S16 viability: Cell viability qHTS assay in S16 Pmp22-F2sN cells | actives 0.48% (n = 43,000) | S16 Pmp22-F2sN Schwann cells viability, CellTiter-Glo, 24 h | Potency, µM (series often up to 57.5 µM), inactives show at the highest dose activity change, negative = cytotoxicity, usual class: cytotoxic; also: potency is read from the fitted curve at half-maximal effect; % is scaled to controls: 0 for no effect and ±100 for the full control effect; nearly all actives have a fitted effect of over 65% in size
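Seed 500-1,000 S16 Pmp22-F2sN cells per well in phenol-red-free DMEM with 10% heat-inactivated FBS; pin-add 23 nL compound; incubate 24 h at 37C; add CellTiter-Glo, wait 15 min protected from light; read luminescence.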
PMP22 txn: Cell-based coincidence reporter assay to measure PMP22 gene transcription in S16 Pmp22-F2sN cells - Primary screen; AID 1508649, 2021; Potency, µM (highest dose often 57.5 µM), for the others: at the highest dose activity change, negative = inhibition, actives largely listed as inhibitors; S16 Pmp22-F2sN Schwann cells (luciferase reporters placed in the Pmp22 gene), FLuc/NLuc coincidence luminescence, 24 h; actives 2% (n = 43,000); active = clear falling dose curves in both reporters; inconclusive = both reporters move, but less clearly or upward; inactive = either reporter flat; the % is the NLuc reporter signal; also: potency is read from the fitted curve at half-maximal effect; % is scaled to controls: 0 for no effect and ±100 for the full control effect
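Luminescent read-out of sequential FLuc and NLuc signals from a reporter embedded in the Pmp22 3' UTR of S16 Schwann cells, taken after 24 h compound exposure at 37C; compounds reducing both signals score as inhibitors of expression.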
p53null 39C kill: qHTS Screen for Compounds that Selectively Target Cancer Cells with p53 Mutations: Cytotoxicity of p53 Null Cells at the Nonpermissive Temperature | H1299 p53-null (neo) cells, 39C, ATPlite viability, 24 h | AID 904, 2007 | Potency, µM (series often up to 46.1 µM), for inactives: at the highest dose activity, negative = cell killing, usual class: cytotoxic | actives 0.97% (n = 55,000);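 also: potency is read from the fitted curve at half-maximal effect; 0% = DMSO only and -100% = full killing by 100 µM tamoxifen; nearly all actives have a fitted effect of over 50% in size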
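Luminescent ATP signal reported cell survival after H1299 lines (neo, p53 null; or p53 A138V) received up to 46 uM compound and 24 hr incubation at 39C.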
mTORC1 inh: Acumen qHTS Assay for Inhibitors of the mTORC1 Signaling Pathway in MEF (Tsc2-/-, p53-/-) Cells: Sytravon. Tsc2-/- p53-/- MEF, phospho-rpS6 immunofluorescence/PI, 24 h. Potency, µM (top dose mostly 38.3 µM), for the others: top-dose activity change, negative = inhibition, hits mostly inhibitors. actives 0.78% (n = 44,000). AID 493208, 2011;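 also: potency is read from the fitted curve at half-maximal effect; plate controls were DMSO for no effect and rapamycin for full effect; nearly all actives have a fitted effect of over 50% in size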
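Plate MEFs (Tsc2-/-, p53-/-, empty vector) in DMEM/10% FBS; after 24 h add compound, incubate 24 h at 37 degree Celsius; fix in PFA/TX-100, block, stain phospho-rpS6 and 10 uM PI; scan at 488 nm; report % positive cells.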
p53null 32C tox: qHTS Screen for Compounds that Selectively Target Cancer Cells with p53 Mutations: Cytotoxicity of p53 Null Cells at the Permissive Temperature | Potency, µM (series often up to 46.1 µM), for inactives: top-dose activity change, negative = cytotoxicity, most hits filed as cytotoxic | actives 0.62% (n = 55,000) | H1299-neo p53 null cells, ATP luminescence, 24 h, 32C;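 also: potency is read from the fitted curve at half-maximal effect; 0% = DMSO only and -100% = full killing by 100 µM tamoxifen; nearly all actives have a fitted effect of over 55% in size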
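We seeded p53-null H1299-neo cells, incubated them overnight at 37C, and added compounds across a range up to 46 uM. After 24 hours at 32C, ATP reagent was applied for 20 min at room temperature and luminescence recorded.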
SKOV3 invasion: Primary qHTS assay for Inhibitors of ovarian cancer metastasis using an organotypic tumor microenvironment (TME) model; SKOV3ip1-GFP adhesion/invasion on 3D omental model, fluorescence; Potency, µM (top dose mostly 45.8 µM), without a hit: at the top dose activity change, negative = inhibition, usual class: inhibitors; actives 0.1% (n = 46,000);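 also: potency is read from the fitted curve at half-maximal effect; plate controls were DMSO wells for no effect and tomatine positive control wells for full effect; nearly all actives have a fitted effect of over 65% in size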
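A 3D layer of primary human omental fibroblasts, mesothelial cells, fibronectin and collagen I, grown 48 hr, received SKOV3ip1-GFP cells in serum-free medium plus compounds at 0.36-46 umol/L. After 2 hr RT and 16 hr 37 C, fixed adherent GFP cells were counted; normalized to DMSO and tomatine.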
NLuc sat counter: Biochemical NLuc saturation counterscreen for small molecule modulators of PMP22 gene expression - Nano-Glo assay | shares compounds with PMP22 txn | Secreted NLuc enzyme (filtered S16 cell medium), Nano-Glo luminescence | Potency, µM (top dose mostly 57.5 µM), for the others: at the top dose activity change, negative = inhibition, usual class: inhibitors | actives 4% (n = 690) | AID 1508638, 2021; also: potency is read from the fitted curve at half-maximal effect; % is scaled to controls: 0 for no effect and ±100 for the full control effect
NLuc Km ctr: Biochemical coelenterazine-based NLuc counterscreen for small molecule modulators of PMP22 gene expression - Km assay; shares compounds with PMP22 txn; secreted NLuc enzyme, coelenterazine luminescence, Km conditions; Potency, µM (titrated, usually from 57.5 µM), without a hit: at the top dose activity change, negative = inhibition, hits mostly inhibitors; actives 5% (n = 690); also: potency is read from the fitted curve at half-maximal effect; % is scaled to controls: 0 for no effect and ±100 for the full control effect
FLuc ctr PMP22: Biochemical FLuc counterscreen for small molecule modulators of PMP22 gene expression; shares compounds with PMP22 txn; purified P. pyralis FLuc, luminescence, 10 min; Potency, µM (highest dose often 57.5 µM), without a hit: top-dose activity, negative = inhibition, usual class: inhibitors; 690 tested, under 10 active; AID 1508640, 2021; also: % of control where 0% means no effect
Target sequence (P08659 whole entry, looked up): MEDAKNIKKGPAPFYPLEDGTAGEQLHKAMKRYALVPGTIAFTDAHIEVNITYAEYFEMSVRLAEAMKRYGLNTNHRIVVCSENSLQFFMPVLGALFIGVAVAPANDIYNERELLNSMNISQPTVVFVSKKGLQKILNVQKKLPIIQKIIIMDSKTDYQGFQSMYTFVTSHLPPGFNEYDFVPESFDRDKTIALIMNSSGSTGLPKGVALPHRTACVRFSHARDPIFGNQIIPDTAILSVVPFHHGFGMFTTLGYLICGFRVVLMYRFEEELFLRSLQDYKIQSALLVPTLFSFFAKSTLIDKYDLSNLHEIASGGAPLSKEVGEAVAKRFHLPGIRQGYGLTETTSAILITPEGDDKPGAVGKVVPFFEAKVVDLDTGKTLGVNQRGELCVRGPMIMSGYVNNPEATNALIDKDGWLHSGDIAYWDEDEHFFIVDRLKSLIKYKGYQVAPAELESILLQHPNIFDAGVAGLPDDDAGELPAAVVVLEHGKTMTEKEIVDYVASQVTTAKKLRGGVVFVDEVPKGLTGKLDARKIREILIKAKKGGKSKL
S16 viab conf: Cell viability qHTS assay in S16 Pmp22-F2sN cells - Confirmatory screen | shares compounds with PMP22 txn | S16 Schwann cells viability, CellTiter-Glo ATP luminescence, 24 h | Potency, µM (doses to about 57.5 µM), inactives show at the highest dose activity change, negative = viability loss, actives largely listed as cytotoxic | actives 7% (n = 690) | AID 1508641, 2021; also: potency is read from the fitted curve at half-maximal effect; % is scaled to controls: 0 for no effect and ±100 for the full control effect
PMP22 txn conf: Cell-based coincidence reporter assay to measure PMP22 gene transcription in S16 Pmp22-F2sN cells - Confirmatory screen | shares compounds with PMP22 txn | AID 1508646, 2021 | actives 22% (n = 690) | Potency, µM (highest dose often 57.5 µM), inactives show at the highest dose activity change, negative = inhibition, hits mostly inhibitors | S16 Schwann cells Pmp22-F2sN, dual luciferase, 24 h; active = clear falling dose curves in both reporters; inconclusive = both reporters move, but less clearly or upward; inactive = either reporter flat; the % is the FLuc reporter signal; also: potency is read from the fitted curve at half-maximal effect
PMP22 HiBiT cnf: Cell-based HiBiT reporter assay to measure PMP22 protein expression in S16 Pmp22-HiBiT cells - Confirmatory screen | S16 Schwann cells Pmp22-HiBiT, luminescence, 48 h | shares compounds with PMP22 txn | Potency, µM (doses to about 27.9 µM), for the others: top-dose activity change, negative = inhibition, hits mostly inhibitors | 95 tested, under 10 active
Target sequence (P25094 whole entry, looked up): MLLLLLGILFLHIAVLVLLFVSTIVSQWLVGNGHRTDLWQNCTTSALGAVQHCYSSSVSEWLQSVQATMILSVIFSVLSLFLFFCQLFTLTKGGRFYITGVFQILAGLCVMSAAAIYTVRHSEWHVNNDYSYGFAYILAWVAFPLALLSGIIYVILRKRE
Starred values were filed as active, the others as inactive; i = inactive; ? = inconclusive; · = not tested or not shown. Unless noted, calls follow the shape of the dose curve; as a rule, active = well fitted curve in the direction sought with a large enough effect; inconclusive = small, poorly fitted or top-dose-only effect, or another doubt; inactive = no such curve, though single readings can be large; an effect the other way counts as inactive or inconclusive.

SMILES | S16 viability | PMP22 txn | p53null 39C kill | mTORC1 inh | p53null 32C tox | SKOV3 invasion | NLuc sat counter | NLuc Km ctr | FLuc ctr PMP22 | S16 viab conf | PMP22 txn conf | others
CN(C)CC[C@H](CSc1ccccc1)Nc1ccc(S(=O)(=O)NC(=O)c2ccc(N3CCN(Cc4ccccc4-c4ccc(Cl)cc4)CC3)cc2)cc1[N+](=O)[O-] | · | · | · | · | · | 14.6% | · | · | · | · | ·
CN(C)c1ccc(C(=O)Nc2cccc(-c3nc4cccnc4s3)c2)cc1 | -9.7% | ? | 0.8% | -4.8% | -2.7% | 0.0% | · | · | · | · | ·
Fc1ccc(Nc2c3c(nc4ccccc24)CCC3)cc1 | -3.6% | 13.9µM* | ? | -14.4% | -3.5% | -7.2% | ? | 6.8% | 9.8% | -20.3% | 18.3µM*
CCc1cncnc1N1CCN(Cc2nc3ccc(C(F)(F)F)cc3[nH]2)CC1 | · | · | · | · | · | -13.5% | · | · | · | · | ·
COc1ccc(-c2oc3c(CC=C(C)C)c(OC4O[C@H](CO)[C@@H](O)[C@H](O)[C@@H]4O)cc(O)c3c(=O)c2OC2O[C@@H](C)[C@H](O)[C@@H](O)[C@@H]2O)cc1 (stereo partly specified) | · | · | · | · | · | -5.1% | · | · | · | · | ·
Cc1ccc(S(=O)(=O)Cc2ccc(C(=O)N3CCN(c4cccc(C)c4C)CC3)o2)cc1 | -18.7% | 13.9µM* | 14.4% | ? | 9.1% | 11.2% | -9.4% | 1.7% | 5.0% | -17.3% | ?
COc1ccc(NC(=O)CCCn2c(=O)c3cccn3c3cccnc32)cc1Cl | -0.5% | 15µM* | -11.6% | -4.2% | -8.9% | -4.5% | -17.4% | -17.7% | -6.7% | -5.9% | -25.9%
CN1[C@H]2CC[C@H]1CC(OC(=O)c1c[nH]c3ccccc13)C2 (stereo partly specified) | · | · | · | · | · | -0.9% | · | · | · | · | ·
CCCn1c(=N)c(C(=O)NC(C)c2ccccc2)cc2c(=O)n3ccccc3nc21 (stereo unspecified) | 0.1% | 14.1µM* | 10.7% | 0.3% | -10.7% | 8.9% | -10.2% | -16.5% | -4.6% | 14.4% | 4.65µM* | PMP22 HiBiT cnf=-17.4%
Cc1ccc(-n2ncc3c(N4CCN(c5ccc(F)cc5)CC4)ncnc32)cc1 | -0.2% | 5.2% | -5.4% | 9.4% | -5.9% | -7.9% | · | · | · | · | ·
Cc1cccc(NC(=O)Cn2c(=O)n(CCc3ccccc3)c(=O)c3ccccc32)c1 | 17.3% | ? | -32.6% | -18.6% | 1.7% | 25.8% | · | · | · | · | ·
O=C(CCCn1c(=O)c2ccccc2n(CC(=O)Nc2ccc(F)cc2F)c1=O)NCc1ccccc1Cl | 13.4% | ? | -28.4% | -8.1% | -5.6% | i | · | · | · | · | ·
CCc1ccc(C(=O)c2cn(CC(=O)Nc3ccc4c(c3)OCO4)c3ccc(CC)cc3c2=O)cc1 | -4.5% | 12.6µM* | ? | 3.0% | -3.5% | i | -10.6% | -6.2% | 5.2% | ? | 12.2µM* | PMP22 HiBiT cnf=?
CC(C)Cn1c(/C=C/c2ccccc2)nc2ccccc21 | · | · | -6.7% | · | · | · | · | · | · | · | ·
CCOC(=O)COc1ccc(F)cc1C(=O)c1ccn2nc(-c3ccc(C)cc3)cc2n1 | ? | -3.1% | · | 0.9% | · | i | · | · | · | · | ·
O=C1c2c(O)cc(O)cc2O[C@H](c2cc(O)c(O)c(O)c2)[C@H]1O | · | · | · | · | · | -3.0% | · | · | · | · | ·
COc1ccc(CCNc2nc3c(c(=O)n(C)c(=O)n3C)n2Cc2ccc(F)cc2)cc1OC | ? | 10µM* | -7.3% | -17.7% | 5.5% | ? | ? | ? | 9.8% | -23.4% | -26.4%
C[C@@H]1COC(Nc2ccc3ncnc(Nc4ccc(OCc5nccs5)c(Cl)c4)c3c2)=N1 | · | · | · | · | · | -22.2% | · | · | · | · | ·
N#Cc1c(O)c2c(-c3ccc(-c4ccccc4O)cc3)csc2[nH]c1=O | · | · | · | · | · | -12.1% | · | · | · | · | ·
